About 83,000 compounds went through this panel and 20% of them were active in at least one assay; those are over-represented in the sample as a whole.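 Activity criterion: percent growth below 10, measured after cells in 96-well plates were exposed to a single compound concentration for 48 hours.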 Calls of active or inactive are those of the source.
Legend:
Test in all cases: NCI-60 one-dose screen, 48 h (100 = growth as untreated, 0 = no growth, -100 = all killed)
Details in all cases: 10 µM unless noted
DU-145 prostate = system: DU-145 prostate
K-562 leukemia = system: K-562 leukemia
MALME-3M melanoma = system: MALME-3M melanoma
MDA-MB-231 breast = system: MDA-MB-231 breast
RXF 393 renal = system: RXF 393 renal
SF-268 CNS = system: SF-268 CNS
SF-295 CNS = system: SF-295 CNS
SF-539 CNS = system: SF-539 CNS
UACC-257 melanoma = system: UACC-257 melanoma
M14 melanoma = system: M14 melanoma
HCT-15 colon = system: HCT-15 colon
HT29 colon = system: HT29 colon
SNB-19 CNS = system: SNB-19 CNS
U251 CNS = system: U251 CNS
PC-3 prostate = system: PC-3 prostate
SK-MEL-5 melanoma = system: SK-MEL-5 melanoma
UACC-62 melanoma = system: UACC-62 melanoma
LOX IMVI melanoma = system: LOX IMVI melanoma
SK-MEL-28 melanoma = system: SK-MEL-28 melanoma
SNB-75 CNS = system: SNB-75 CNS

Measured: growth

Cn1cccc1C1CC(=O)N(CCC[Se]C#N)C1=O (configuration not stated)
active: DU-145 prostate -76% | MALME-3M melanoma -30.1% | MDA-MB-231 breast -45.3% | RXF 393 renal -48.7% | SF-268 CNS -31.8% | SF-295 CNS -58.2% | SF-539 CNS -81.2% | UACC-257 melanoma -70.6% | M14 melanoma 4.09% | HCT-15 colon -56.5% | HT29 colon 7.03% | SNB-19 CNS -65.2% | U251 CNS -85.5% | PC-3 prostate 6.15% | SK-MEL-5 melanoma -51.9% | LOX IMVI melanoma -66.8% | SK-MEL-28 melanoma -6.1%
inactive: K-562 leukemia 16.2% | UACC-62 melanoma 27%

CC1=C(O)[C@@](C)(CCCCC[C@H](C)CCCCc2ccc(O)cc2)OOC1=O
inactive: DU-145 prostate 113% | K-562 leukemia 94.4% | MALME-3M melanoma 87.3% | MDA-MB-231 breast 85.2% | RXF 393 renal 111% | SF-268 CNS 110% | SF-295 CNS 90.4% | SF-539 CNS 101% | UACC-257 melanoma 89.8% | M14 melanoma 96.6% | HCT-15 colon 98.3% | HT29 colon 105% | SNB-19 CNS 101% | U251 CNS 92.8% | PC-3 prostate 75.4% | SK-MEL-5 melanoma 102% | UACC-62 melanoma 79.2% | LOX IMVI melanoma 69.8% | SK-MEL-28 melanoma 114%

Clc1cc(N2CC2)nc(N2CC2)n1
inactive: DU-145 prostate 52.5% | K-562 leukemia 69% | MALME-3M melanoma 89.7% | MDA-MB-231 breast 88.1% | RXF 393 renal 78% | SF-268 CNS 59.3% | SF-295 CNS 40.7% | SF-539 CNS 43.8% | UACC-257 melanoma 76.7% | M14 melanoma 57.4% | HT29 colon 79.8% | SNB-75 CNS 70.6% | SNB-19 CNS 65.9% | U251 CNS 67.9% | PC-3 prostate 65.2% | SK-MEL-5 melanoma 73.9% | UACC-62 melanoma 54.4% | LOX IMVI melanoma 51.7% | SK-MEL-28 melanoma 92.1%

COc1cc2c(=O)n(C3CCCCCCC3)c3c4cc[nH]c4ncc3c2cc1OC
active: K-562 leukemia 8.73% | SF-539 CNS -0.216%
inactive: DU-145 prostate 62.5% | MALME-3M melanoma 62.6% | MDA-MB-231 breast 42.1% | RXF 393 renal 19.1% | SF-268 CNS 42.4% | SF-295 CNS 33.2% | UACC-257 melanoma 93.8% | M14 melanoma 71.4% | HCT-15 colon 62.4% | HT29 colon 66.8% | SNB-19 CNS 55.2% | U251 CNS 12.7% | PC-3 prostate 65.8% | SK-MEL-5 melanoma 64.2% | UACC-62 melanoma 89.1% | LOX IMVI melanoma 41.5% | SK-MEL-28 melanoma 85.5%

Cc1ccccc1NC(=NCCCN1CC1)Nc1ccccc1C
inactive: DU-145 prostate 90.1% | K-562 leukemia 94% | MALME-3M melanoma 105% | MDA-MB-231 breast 64.4% | RXF 393 renal 85.3% | SF-268 CNS 86.5% | SF-295 CNS 103% | SF-539 CNS 109% | UACC-257 melanoma 103% | M14 melanoma 91.3% | HT29 colon 75.5% | SNB-75 CNS 100% | SNB-19 CNS 96.8% | U251 CNS 91.5% | PC-3 prostate 74.4% | SK-MEL-5 melanoma 98% | UACC-62 melanoma 105% | LOX IMVI melanoma 75.3% | SK-MEL-28 melanoma 111%

CC(=O)O[C@H](C[C@H](C(C)C)N(C)C(=O)[C@@H](NC(=O)[C@H]1CCCN1C)C(C)C)c1nc(C(=O)N[C@@H](Cc2ccccc2)C[C@H](C)C(=O)O)c(C)s1
active: K-562 leukemia 9.54% | SF-539 CNS -3.18% | M14 melanoma 4.87% | HT29 colon 2.64% | U251 CNS 5.53% | SK-MEL-5 melanoma -19.2%
inactive: DU-145 prostate 15.3% | MALME-3M melanoma 53.9% | MDA-MB-231 breast 15.1% | RXF 393 renal 61.6% | SF-268 CNS 29.9% | SF-295 CNS 11% | UACC-257 melanoma 38.2% | SNB-75 CNS 50.5% | SNB-19 CNS 33.2% | PC-3 prostate 19.2% | UACC-62 melanoma 39.3% | LOX IMVI melanoma 27.4% | SK-MEL-28 melanoma 61.9%

C1CCC([PH+](C2CCCCC2)C2CCCCC2[PH+](C2CCCCC2)C2CCCCC2)CC1.[Au].[CH-]1CCCCC1CC1CCCC[N-]1 (configuration not stated)
active: DU-145 prostate -51.1% | K-562 leukemia 3.54% | MALME-3M melanoma -43.5% | MDA-MB-231 breast -44.6% | RXF 393 renal -92.7% | SF-268 CNS -33.6% | SF-295 CNS -38.8% | SF-539 CNS -75.1% | UACC-257 melanoma -37.3% | M14 melanoma -54.6% | HCT-15 colon -36.9% | HT29 colon 1.89% | SNB-19 CNS -89% | U251 CNS -78.1% | PC-3 prostate -22.2% | SK-MEL-5 melanoma -99.8% | UACC-62 melanoma -71% | LOX IMVI melanoma -97.2% | SK-MEL-28 melanoma -70.5%

CCCC[C@H](NC(=O)[C@H]1CCCCN1C)C(=O)N(C)[C@H](C[C@@H](OC(C)=O)c1nc(C(=O)N[C@@H](Cc2ccccc2)C[C@H](C)C(=O)OCC)cs1)C(C)C
active: K-562 leukemia 7.31% | MDA-MB-231 breast 5.49% | SF-539 CNS -11.1% | M14 melanoma 1.33% | HT29 colon -16.4% | U251 CNS 5.09% | SK-MEL-5 melanoma -26%
inactive: DU-145 prostate 16.2% | MALME-3M melanoma 37.4% | RXF 393 renal 28.8% | SF-268 CNS 21.6% | SF-295 CNS 16.9% | UACC-257 melanoma 49.5% | SNB-75 CNS 41.9% | SNB-19 CNS 37.5% | PC-3 prostate 17.5% | UACC-62 melanoma 46.2% | LOX IMVI melanoma 17.9% | SK-MEL-28 melanoma 67.4%

— PubChem BioAssay (NCI)
